Compound activity: PubChem BioAssay, Broad Institute
ID4 SMM: binds human ID4 protein on microarray; P47928; small molecule microarray, Flag-ID4 binding, fluorescence F/B; calls only; 31,000 tested, 1.2% active; call rule not given here;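 note: a binder raises fluorescence above local background on the spot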
Target sequence (P47928 whole entry, looked up): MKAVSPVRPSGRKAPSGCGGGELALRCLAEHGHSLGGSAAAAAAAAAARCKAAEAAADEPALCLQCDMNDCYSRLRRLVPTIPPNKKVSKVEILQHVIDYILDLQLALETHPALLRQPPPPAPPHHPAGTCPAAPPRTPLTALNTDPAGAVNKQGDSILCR
Calls only; - = inactive; + = active, no number. This is one part of a sample in which hits are shown more often than they occur.

SMILES | ID4 SMM
C[C@H]1CN([C@@H](C)CO)C(=O)c2cccc(NC(=O)c3cnccn3)c2O[C@@H]1CN(C)C(=O)Nc1ccccc1 | +
O=C1C(=O)N(Cc2ccco2)C(c2cccs2)C1C(=O)c1cccs1 (stereo not given) | -
c1cnc(SCCCCOc2ccc3c(c2)CCC3)nc1 | -
COc1ccc(Cl)cc1NC(=O)CN(c1ccc(Cl)c(C(F)(F)F)c1)S(C)(=O)=O | -
Cc1ccc(C(=O)Nc2cccc(OC(=O)c3cc(S(=O)(=O)N4CCCCC4)ccc3Cl)c2)cc1 | +
Cc1ccc(OCC(=O)Nc2cc3nn(-c4ccc(C)cc4)nc3cc2C)cc1 | -
Cc1ccc(-c2nn(CC(=O)NCCN3CCOCC3)c(=O)c3ccccc23)cc1 | -
N#Cc1c(NC(=O)Cn2c(=O)oc3ccccc32)oc(-c2ccccc2)c1-c1ccccc1 | +
Cc1ccc(NC(=O)c2ccc(NCc3cccnc3)c([N+](=O)[O-])c2)cc1Cl | -
Cc1sc(NC(=O)c2cc(-c3ccccn3)nc3ccccc23)c(C(=O)NC2CCCCC2)c1C | -
COc1ccc(CN2C(=O)C(O)(CC(=O)c3ccc(Cl)cc3)c3ccccc32)cc1OC (stereo not given) | -
NS(=O)(=O)c1ccc(NC(=O)CN2CCN(Cc3ccccc3)CC2)cc1 | +
Nc1cc(N)nc(SCC(=O)Nc2cccc(Cl)c2Cl)n1 | -
Cc1cccc(NC(=O)c2ccccc2NC(=O)COc2cccc([N+](=O)[O-])c2)c1C | -
C[C@@H]1CN([C@@H](C)CO)C(=O)c2cccc(NC(=O)c3cnccn3)c2O[C@@H]1CN(C)C(=O)Nc1ccccc1 | -
COc1ccc(NC(=O)CSc2ncnc3c2sc2nc(N4CCOCC4)c4c(c23)CC(C)(C)OC4)cc1 | -
COc1ccccc1NC(=O)c1cnc(Nc2nc3ccccc3s2)nc1C | -
O=C(COc1ccc(Br)cc1C(=O)Nc1ccc(Cl)cc1)NC1CC1 | -
COc1cc2c(cc1NC(=O)COC(C)=O)oc1ccccc12 | -
CC(=O)OC(C[C@@]1(C)[C@H](C)[C@H](OC(C)=O)C[C@@]23COC(=O)C2=CCC[C@@H]31)c1ccoc1 (stereo not given in full) | -
COc1cccc(-c2cnc3c(c2)C(=O)N([C@H](C)CO)C[C@@H](C)[C@@H](CN(C)Cc2cccnc2)O3)c1 | -
O=C1c2cccc3cccc(c23)C(=O)N1CCCSc1n[nH]c(-c2ccc(F)cc2)n1 | -
N#Cc1c(NC(=O)Cn2c(=O)oc3ccccc32)sc2c1CCC2 | -
COc1ccc(C(=O)NCCc2c[nH]c3ccccc23)cc1[N+](=O)[O-] | -
Cc1cc(C)cc(NC(=O)c2ccc(CSc3nnc(-c4cccc([N+](=O)[O-])c4)n3C)cc2)c1 | -
SMILES | ID4 SMM
COC(=O)c1ccccc1NC(=O)COc1cc(C)c(Br)c(C)c1 | -
CCN1C(=O)c2cccc3c(S(=O)(=O)N4CCCC4C(=O)O)ccc1c23 (stereo not given) | +
C[C@@H]1CN([C@@H](C)CO)C(=O)c2cc(NS(=O)(=O)c3ccccc3)ccc2O[C@@H](C)CCCCO[C@H]1CN(C)C(=O)c1ccncc1 | -
COc1ccc(NC(=O)CCCC(=O)O)cc1 | -
CCn1nccc1C(=O)Nc1nc2ccccc2n1CCN1CCCCC1 | -
O=P(CCNCc1cccnc1)(c1ccccc1)c1ccccc1 | +
Cc1cc(C(=O)O)ccc1NC(=O)C1CC=CCC1C(=O)O (stereo not given) | -
COc1ccc(C(C)C)cc1S(=O)(=O)Nc1cccc(C(=O)O)c1 | -
CC(C)C[C@@H]1NC(=O)[C@@H]2C[C@H](C(=O)NCCCCCCN(C)C)[C@H](c3ccc(O)cc3)N2C1=O | -
Cc1nn2c(CN(C(=O)c3cccs3)c3ccccc3)nnc2c2ccccc12 | -
O=C(Nc1ccccc1[N+](=O)[O-])C1Cc2ccccc2CN1S(=O)(=O)c1ccc(F)cc1 (stereo not given) | -
Cc1cccc(NC(=O)CSc2nnc(-c3ccncc3)n2-c2ccc(C)c(C)c2)c1 | -
CC(=O)Nc1cccc(NC(=O)c2cccc(Cn3cc(Cl)cn3)c2)c1 | -
COc1ccc(-c2cnc3c(c2)C(=O)N([C@H](C)CO)C[C@@H](C)[C@H](CN(C)Cc2ccccn2)O3)cc1 | +
CCc1ccc(OCC(=O)Nc2ccccc2C#N)cc1 | -
O=C(Nc1ccccc1)N[C@H](Cc1ccccc1)Cn1cc(CN2C(=O)COC[C@H]2c2ccccc2)nn1 | +
CCN1CCN(C(=O)C2CCCN2S(=O)(=O)c2cccc3nsnc23)CC1 (stereo not given) | -
CCOc1ccc(NC(=O)c2c(NC(=O)c3ccco3)sc3c2CCCCC3)cc1 | -
Cc1cccc(OCCn2c(C(C)O)nc3ccccc32)c1 (stereo not given) | -
CS(=O)(=O)N(CC(=O)Nc1ccccc1Sc1ccccc1)c1cccc(C(F)(F)F)c1 | -
O=C(Nc1sc2c(c1C(=O)NCc1cccnc1)CCCC2)c1ccc(Cl)cc1 | -
COc1ccc(C)cc1NC(=O)c1ccc(OCC(=O)Nc2cccc(C(F)(F)F)c2)cc1 | -
COc1ccc(N2C(=O)CC(SCCc3nc4ccccc4[nH]3)C2=O)cc1 (stereo not given) | -
CCn1c(SCC(=O)Nc2ccc(C(N)=O)cc2)nnc1-c1ccco1 | -
Cc1ccccc1OCC(=O)Nc1ccccc1C(=O)N1C(C)CCCC1C (stereo not given) | -
SMILES | ID4 SMM
NC(=O)c1c(NC(=O)Cn2c(=O)oc3ccccc32)sc2c1CCCC2 | -
COc1ccc(NC(=O)CSC2CC(=O)N(c3cc(Cl)cc(Cl)c3)C2=O)cc1 (stereo not given) | -
COc1ccc(-c2cnc3c(c2)C(=O)N([C@H](C)CO)C[C@H](C)[C@H](CN(C)Cc2ccccn2)O3)cc1 | -
C=CC(C)(C)[C@@]12CC(=O)C(=O)N3/C(=C/c4cnc[nH]4)C(=O)N[C@]31N(OC)c1ccccc12 | -
C[C@@H]1CN([C@H](C)CO)C(=O)c2cccc(NC(=O)c3cnccn3)c2O[C@@H]1CN(C)C(=O)Nc1ccccc1 | -
O=C(CSc1nc2ccccc2[nH]1)Nc1c(Cl)cccc1Cl | -
COc1ccc(NC(=O)Nc2cccc3c2O[C@H](CN(C)S(=O)(=O)c2ccc(Cl)cc2)[C@H](C)CN([C@H](C)CO)C3=O)cc1 | -
O=C(O)CCc1nn2c3ccccc3n(CCN3CCCCC3)c2nc1=O | +
CCn1c(SCC(=O)Nc2cc(Cl)ccc2Cl)nnc1-c1ccc(Cl)cc1 | -
Cc1nc(SCC(=O)Nc2cccc(C(=O)O)c2)[nH]c(=O)c1C | -
C[C@H](CO)N1C[C@H](C)[C@@H](CN(C)Cc2ccccc2)OCCCC[C@H](C)Oc2ccc(NS(=O)(=O)c3cccs3)cc2C1=O | -
COc1cccc(-c2cnc3c(c2)C(=O)N([C@H](C)CO)C[C@@H](C)[C@H](CN(C)Cc2cccnc2)O3)c1 | +
COc1ccc(NC(=O)Nc2cccc3c2O[C@H](CN(C)S(=O)(=O)c2ccc(Cl)cc2)[C@H](C)CN([C@@H](C)CO)C3=O)cc1 | +
O=C(C1CCCO1)N1CCN(C(=S)Nc2ccc(S(=O)(=O)Nc3ncccn3)cc2)CC1 (stereo not given) | -
Cc1nnc(SCC(=O)N2N=CCC2c2ccccc2)s1 (stereo not given) | -
O=C(CSc1nnc(-c2ccco2)n1-c1cccc2ccccc12)Nc1ccc(C(=O)O)cc1 | +
CSc1cccc(NC(=O)CN(c2ccc3c(c2)OCCO3)S(C)(=O)=O)c1 | -
Cc1nn(CC(O)COc2ccc(C(=O)c3ccccc3)cc2)c(C)c1Br (stereo not given) | -
C/C=C1/CN2CCC1C(CO)(C(=O)OC)c1[nH]c3ccccc3c1C2 (stereo not given) | -
COc1ccc2ccccc2c1C=C1C(=O)OC2(CCCC2)OC1=O | -
O=C(C[C@@H]1CC[C@@H](NS(=O)(=O)c2ccccc2)[C@H](CO)O1)NCCN1CCCCC1 | -
Cc1scc(C(=O)Nc2cccc(Cn3cccn3)c2)c1-c1ccccc1 | +
COc1ccc(NC(=O)NCc2cccnc2)cc1OC | -
Cc1cc(C)c2c(=O)[nH]c(SCC(=O)c3ccccc3)nc2n1 | -
Cc1c(Cl)cccc1NC(=O)Nc1cccc(Cn2cccn2)c1 | -
COc1ccc(OCC(=O)Nc2cc(-c3nnc(OC)c4ccccc34)ccc2N2CCCCC2)cc1 | -
